# Screen size: about 48,000 compounds; about 13,000 (27%) showed an effect of 50% or more. Some of the results follow.
# Test system: Wolbachia pipientis
# Assay: Anti-Wolbachia Cell-Based Screen
# Type: functional
# Parameters: scale not given: in the data most compounds retested in dose-response had high values
# Details: 5 µM
row,Compound,Percent Effect [%]
1,Cc1cc(CN(C)C(=O)CN2CC3(CCNCC3)OC2=O)n(C)n1,-5.459
2,CCc1nc(C)c(C(=O)N2CCNCC2C(=O)NCc2ccncc2)o1 (configuration not stated),-5.393
3,Cc1cc(C)nc(NC2CC(=O)N(C)C2)n1 (configuration not stated),-15.96
4,O=C(c1ccc2c(c1)COC2)N1CCN(CC2CC2)CC1,-6.158
5,CCc1cnc(N2C[C@H]3CN(Cc4csc(C)n4)C(=O)[C@H]3C2)nc1.O=C(O)C(F)(F)F,-9.51
6,CCCS(=O)(=O)Nc1ccc2c(c1)OCC(C)(C)C(=O)N2C,-9.167
7,Cc1cc(C(F)(F)F)nc(N(C)Cc2c(C)noc2C)n1,12
8,COc1ccc(CC(=O)N2CCC(c3nnc4n3CCC4)CC2)cc1F,-6.133
9,Cn1ccnc1CN1CCC2(CC(=O)N(c3ccsc3)C2)C1.O=C(O)C(F)(F)F (configuration not stated),6.522
10,CN(C)c1ncc2c(O)nc(C3CCNCC3)cc2n1.Cl,122.5
11,O=C(NCC1(O)COCCN(Cc2cccc(O)c2)C1)c1ccccn1 (configuration not stated),141
12,CNc1cc(C)nc(NCc2cc(C)cc3c(C)c(C)[nH]c23)n1,13.77
13,Cn1cc(NC(=O)c2cc[nH]n2)cc(Cl)c1=O,-6.664
14,CC(C)S(=O)(=O)N1CCCC(c2nccn2Cc2cccnc2)C1 (configuration not stated),-1.301
15,O=C(c1cccnc1O)N1CCCC2(C=Cc3ccccc3O2)CC1 (configuration not stated),2.5
16,CC(=O)N1CC(=O)N(c2cnn(C)c2)CC12CCN(Cc1ccoc1)C2 (configuration not stated),-11.13
17,CNc1nc2c(c(C(=O)N3CCCC3)n1)CN(C(=O)C1CCCC1)CC2,99.86
18,Cc1n[nH]c(C)c1CCC(=O)NCC1CCOc2ccccc2C1 (configuration not stated),-7.064
19,COCCC1(CO)CCCN(Cc2ccc(C(F)(F)F)nc2)C1 (configuration not stated),4.896
20,CCc1ccc(C2CCCN2C(=O)NCC(=O)NCC(C)C)o1 (configuration not stated),-83.92
21,O=C(NCc1cc2n(n1)CCCN(Cc1ccc(CO)o1)C2)C1CCC1,-16.23
22,N#Cc1ccc(CNC(=O)NC2CCN(CC(F)(F)F)C2)cc1 (configuration not stated),9.13
23,Fc1cccc(N2CCc3ncnc(C4CC4)c3CC2)c1,8.314

row,Compound,Percent Effect [%]
1,O=C(O)C(F)(F)F.O=C(O)C(F)(F)F.O=C(O)C(F)(F)F.c1cc(CN2C[C@@H]3OCCN(CCN4CCCC4)[C@@H]3C2)cs1,-11.54
2,Cc1cc(C)c(N(CC(O)CNCc2ccco2)S(C)(=O)=O)c(C)c1.O=C(O)c1ccccc1 (configuration not stated),101.1
3,Cc1cc(=O)n(CCNS(=O)(=O)c2ccc(F)c(Cl)c2)cn1,79.22
4,O=C(NCC1CCOC1)c1csc(-c2ccccc2)n1 (configuration not stated),102.2
5,O=C(Nc1cccc(N2CCCC2)c1)C1CCCN1c1nccs1 (configuration not stated),-13.09
6,CC(C)[C@H]1COC(=O)N1CC(=O)N1CCCN(C(=O)c2ccoc2)CC1,-24.24
7,CCN(CC)S(=O)(=O)N1CCCC(c2cccc(C(=O)O)c2)C1 (configuration not stated),14.6
8,CNc1ccnc(N2CC[C@@](O)(C3CCOCC3)[C@H](C)C2)n1,0.6002
9,CCC1=NN2C(=N)/C(=C\c3cccn3-c3ccc(Br)cc3)C(=O)N=C2S1,83.94
10,Cc1ccc2cc(C(=O)N3CCN(C(=O)N(C)C)CC3)ccc2n1,1.001
11,Cc1nn(C)c(C)c1CC(C)NC(=O)NCc1ccn(C(C)C)n1 (configuration not stated),14.28
12,CNc1nc(CN2C[C@@H](NC(C)=O)[C@H](c3ccc(C)o3)C2)cs1,0.1699
13,O=C1CCCCN1c1cccc(CNC2CCCC2)c1,0.3467
14,Cc1ccc(CN2Cc3cnn(C)c3C(COCC3CC3)C2)o1 (configuration not stated),20.07
15,C[C@@H]1CN(C(=O)CCc2cnn(C)c2)C[C@@]1(O)C1CCC1,-2.131
16,O=C(c1cc(-n2cccn2)ccn1)N1CCOc2ccncc21,-0.9385
17,CCN(CC)c1ncccc1CNCc1ccc(Cl)s1,99.51
18,O=S(=O)(CCCn1cncn1)Cc1ccc(F)cc1Cl,8.322
19,CCCc1cc(C(=O)NC(COC)c2ccnn2C)no1 (configuration not stated),98.08
20,CCN(C(C)=O)c1nc(CN2CCCCC2Cn2cncn2)cs1 (configuration not stated),113.4
21,O=C(c1cccnc1-n1cncn1)N1CCc2ccccc2C1,12.03
22,Cn1cccc1C1CCCN1Cc1noc(C(C)(C)C)n1 (configuration not stated),89.29
23,CCCN1CCC(N2CCC(Cn3cc(C4CC4)nn3)CC2)CC1,-14.8

row,Compound,Percent Effect [%]
1,Cc1nc2c(c(N3CCC(O)(CN4CCCC4)CC3)n1)CCN(C)CC2,-16.37
2,CC(c1ccccc1)N(C)C(=O)CN1CCN(c2cnccn2)CC1 (configuration not stated),-4.354
3,Cc1cnn(C2CCCN(C(=O)CCCOc3ccccc3F)C2)c1 (configuration not stated),143.9
4,Cc1cccc(C2(C(=O)NCCCn3cccn3)CC2)c1,-18.04
5,CC(O)CCN(C)S(=O)(=O)Cc1ccc(Br)cc1 (configuration not stated),-1.579
6,CCOC(=O)NC(CNC(=O)c1ncccn1)CC(C)C (configuration not stated),3.45
7,N#Cc1cccc(S(=O)(=O)N2CC(CC(=O)O)c3ccccc32)c1 (configuration not stated),-2.78
8,COCCn1nc(C(=O)N2CCN(C)CC2C)ccc1=O (configuration not stated),-13.53
9,N#Cc1ccc(CC(=O)N2CCCC(n3cccn3)C2)cc1 (configuration not stated),3.73
10,CNc1cccc(C2CCN(C(C)=O)CC2)n1,105.5
11,COCC1CN(C(=O)c2cccn2C)Cc2ncnn2C1 (configuration not stated),-3.009
12,CNC(=O)c1cccnc1NCc1ccc(-n2cccn2)cc1,-16.78
13,Cc1ccc2c(c1)CCC21CCN(C(=O)CO)CC1,-11.41
14,COCCN1CCC2(CCCN(C(=O)c3cncn3C)C2)CC1.O=C(O)C(F)(F)F,-17.89
15,Cc1cc(-c2cnc(NC3CC3)nc2-c2ccco2)on1,84.65
16,CNC(=O)[C@@H](c1ccccc1OC)N1CCC[C@H]1C(=O)NCCN(C)C.Cl.Cl,-2.091
17,CCCC(O)CN1CCC(=O)N(C)Cc2cc(F)ccc21 (configuration not stated),92.66
18,O=C(O)C(F)(F)F.O=C1CCC2(CCCN(C(=O)c3ccccn3)CC2)N1 (configuration not stated),-22.06
19,Cn1c(CS(=O)(=O)c2ccc(Cl)cc2)cc(=O)n(C)c1=O,2.461
20,CN(C)C(=O)c1n[nH]c2c1CN(Cc1nccs1)CC2.O=C(O)C(F)(F)F,-9.505
21,CCOC(C)c1nc(CN2CCN(c3ncc(C)cn3)CC2)cs1 (configuration not stated),0.6685
22,COCCNC(=O)c1sc(Nc2ccc(Cl)cn2)nc1C,19.38
23,O=C(NCC1CCCO1)c1nc2c(s1)CCCN2CC1CC1 (configuration not stated),97.2

row,Compound,Percent Effect [%]
1,CS(=O)(=O)c1ccc(CN2C[C@@H]3OCC(=O)N(CC(N)=O)[C@@H]3C2)cc1,4.5
2,CS(=O)(=O)NCC(=O)NC1(c2ccc(Cl)c(Cl)c2)CC1,-6.64
3,CCS(=O)(=O)N1C[C@@H]2CN(Cc3cccs3)CCO[C@@H]2C1.O=C(O)C(F)(F)F,3.582
4,COc1ccc(Cl)cc1C(=O)N1C[C@H](C(C)C)[C@@H](N)C1,105.5
5,O=C(NCc1ccccc1)c1nc2c(o1)CN(C(=O)c1cccnc1)C2.O=C(O)C(F)(F)F,-11.3
6,COCCN1C[C@@H]2CCCO[C@@H]2[C@H](NC(=O)c2cnccn2)C1.O=C(O)C(F)(F)F,-16.42
7,Cc1nc(CN(C)C2CCN(CCCc3ccccc3)C2)no1 (configuration not stated),119.3
8,Cc1cc(=O)n2nc(Oc3cccc(C(N)=O)c3)sc2n1,92.57
9,CCc1nc(C2CCCN(C(=O)C3=NN(C(C)C)C(=O)CC3)C2)no1 (configuration not stated),7.741
10,NC(=O)c1ccc(S(=O)(=O)NC2CCN(Cc3ccccc3)C2=O)cc1 (configuration not stated),-1.969
11,Cn1cc(NC(=O)c2cccc(Cl)c2)c(=O)n(C)c1=O,-1.289
12,CC(C)Cn1cnnc1C1CCCN1C(=O)c1cc2ccccn2c1 (configuration not stated),-13.41
13,c1cc2c(cc1CN1CCC(Cc3noc(C4CC4)n3)CC1)OCCO2,75.34
14,O=C(Nc1cc(F)ccc1OCC1CCCO1)c1ccoc1 (configuration not stated),-0.8662
15,Cc1cccnc1CN1CCN(C(=O)CCn2ccccc2=O)CC1,-35.18
16,CN(C)C1Cc2ccccc2N(S(=O)(=O)c2ccc(C#N)cc2)C1 (configuration not stated),-15.49
17,CN1C(=O)c2ccc(NC(=O)CSc3ccc4c(c3)CCC4)cc2C1=O,8.962
18,CCOc1ccc(CN2CC[C@@](C)(O)[C@@H](Cc3ccccc3)C2)cn1,4.384
19,Cl.Cl.O=C(NCc1cncc2c1CCN(Cc1ccccc1)C2)C1CC1,12.37
20,CCc1nc(C)c(CN2CCCC(c3nn(C)c(=O)n3CC)C2)[nH]1 (configuration not stated),1.561
21,COCCN(C)C[C@@H]1CN(C(=O)c2ccc(O)c(C)c2)C[C@@H]1CO,126
22,CC(C)(C)c1ncc(C(=O)NCCNc2ncccn2)s1,108.5
23,Cc1cccc(CN2C[C@@H]3CN(C(=O)C4CCOC4)C[C@@H]3C2=O)c1 (some centres not stated),100.9

row,Compound,Percent Effect [%]
1,Cc1ccc(C(=O)OC(C)Cn2cccn2)c(=O)[nH]1 (configuration not stated),-0.638
2,CCSc1ccc(C(C)NC(=O)CCS(C)(=O)=O)cc1 (configuration not stated),-10.2
3,Cc1ncsc1CN1C[C@H](OCC(C)C)[C@H]2OCCC[C@H]21.O=C(O)C(F)(F)F,-14.06
4,CCn1nc2c(cc1=O)CN(Cc1nnc(C3CC3)o1)CC2,14.78
5,CC(=O)N1CCC(NC(=O)c2cc(S(N)(=O)=O)ccc2C)CC1,120.7
6,CN(C)c1nc2c(c(=O)[nH]1)CCN(C(=O)c1cccc3nccnc13)C2,3.463
7,O=C(Nc1ccccc1)C1CN(Cc2nccs2)CC12CCOCC2 (configuration not stated),-7.197
8,CC(C)c1nn(C)c(N(C)C)c1CNCC(O)c1ccccc1F (configuration not stated),-5.015
9,CS(=O)(=O)N1CC[C@H]2O[C@H](C(=O)NCCc3ccncc3)CC[C@H]21.O=C(O)C(F)(F)F,-5.225
10,COc1cc(CC2CC(c3ccc4c(c3)OCO4)=NO2)cc2c1OCO2 (configuration not stated),92.75
11,Cc1cn[nH]c1C1CCCN1Cc1ccc(F)c(F)c1 (configuration not stated),102.9
12,COCc1ccc(C(=O)N2CCC(Oc3ccccc3)(C(=O)O)CC2)o1,-4.026
13,O=C(c1nc(Cc2c[nH]c3ccccc23)no1)N1CCOCC1,109.7
14,CC(C)N(C)Cc1cncc2c1CCN(C(=O)c1ccccc1F)C2.Cl.Cl,-2.748
15,Cc1ccc(C(=O)NCC2Cc3ccccc3O2)cc1S(C)(=O)=O (configuration not stated),-52.49
16,CNC(=O)c1cnc2n1CCN(Cc1cccnc1)C2.O=C(O)C(F)(F)F.O=C(O)C(F)(F)F.O=C(O)C(F)(F)F,0.3449
17,O=C(CNCCn1cccn1)NCC1(c2ccccc2)CCCC1,152.5
18,CC(=O)c1ccc(C(=O)Nc2ccnc(N(C)C)n2)cc1,-0.9205
19,O=C(c1ccc[nH]1)N1CC2(CCN(c3ncccn3)C2)C1,-13.43
20,NC(=O)N1CCCN(CC(=O)NCCc2c(F)cccc2F)CC1,-7.896

# Source: ChEMBL document CHEMBL3988442, “University of Dundee, Small-Polar-MMV Screening Library” (2021)
